LANA DNA inh: inhibitors of KSHV C-LANA binding to DNA, primary screen, biochemical, fluorescence polarization, FAM-LBS DNA, MBP-C-LANA, single point; Kaposi's sarcoma herpesvirus LANA C-terminal domain (residues 932-1162) DNA binding; inhibition, % at 9 µM; actives 0.078% (n = 340,000);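 active = highest replicate inhibition at or above 60% at 9 µM, even if other replicates fall short; inactive = all replicates below 60% inhibition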;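 note: 0% = neutral control wells and 100% = 4 µM acridine orange control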
Cardiac RTF inh: cardiac RTF calcium sensitivity inhibitors, primary screen, biochemical, IANBD-TnC fluorescence, EC70 calcium; Troponin I, cardiac muscle (Homo sapiens) + Troponin T, cardiac muscle (Homo sapiens) + …; IANBD-labeled cardiac RTF, Ca2+ fluorescence; inhibition, % at 7.15 µM; actives 0.12% (n = 340,000);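 active = inhibition above the mean inhibition of all tested compounds plus 3 SD, cut at about 17% in these data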;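 note: assay run at fixed EC70 calcium of 1.6 mM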
Keap1-Nrf2 PPI: Keap1-Nrf2 protein-protein interaction inhibitors, primary screen, biochemical, fluorescence polarization, single point. actives 0.15% (n = 340,000). inhibition, % at 9.4 µM. Kelch-like ECH-associated protein 1 (Homo sapiens), Q14145. Keap1 Kelch-Nrf2 peptide fluorescence polarization, 1536-well; in the data active = inhibition above about 12%;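 note: human Keap1 Kelch domain with fluorescein labeled Nrf2 9mer peptide probe; 0% = neutral control wells and 100% = peptide positive control; higher means more block of Keap1 binding to Nrf2 peptide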
Target sequence (Q14145 whole entry, looked up, the tested form may be a part): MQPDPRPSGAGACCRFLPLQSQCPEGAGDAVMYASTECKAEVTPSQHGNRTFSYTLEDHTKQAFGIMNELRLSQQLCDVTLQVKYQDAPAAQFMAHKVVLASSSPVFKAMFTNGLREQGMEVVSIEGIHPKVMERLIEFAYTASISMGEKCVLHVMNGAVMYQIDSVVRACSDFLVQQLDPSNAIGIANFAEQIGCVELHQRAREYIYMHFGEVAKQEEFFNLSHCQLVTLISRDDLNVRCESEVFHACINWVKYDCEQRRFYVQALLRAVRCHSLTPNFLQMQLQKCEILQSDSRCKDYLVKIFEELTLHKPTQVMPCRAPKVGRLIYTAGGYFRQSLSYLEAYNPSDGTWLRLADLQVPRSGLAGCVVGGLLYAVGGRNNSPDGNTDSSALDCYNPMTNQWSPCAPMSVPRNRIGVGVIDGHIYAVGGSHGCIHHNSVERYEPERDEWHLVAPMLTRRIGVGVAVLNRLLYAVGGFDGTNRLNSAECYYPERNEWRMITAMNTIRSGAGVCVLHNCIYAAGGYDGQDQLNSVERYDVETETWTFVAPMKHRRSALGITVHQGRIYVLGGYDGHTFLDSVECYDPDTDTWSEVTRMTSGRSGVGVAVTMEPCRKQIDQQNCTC
eLon inh: inhibitors of E. coli Lon protease, primary screen, biochemical, fluorescence polarization. P0A9M0. purified E. coli Lon protease. inhibition, % at 7.94 µM. actives 0.42% (n = 360,000). AID 602123, 2011; in the data active = inhibition above about 13%, passing the limit was not always enough;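 note: 0% = enzyme with probe and DMSO and 100% = no enzyme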
cardiac RTF act: cardiac RTF calcium sensitivity activators, primary screen, biochemical, IANBD-TnC fluorescence, EC20 calcium; Troponin I, cardiac muscle (Homo sapiens) + Troponin T, cardiac muscle (Homo sapiens) + …; IANBD-labeled TnC RTF fluorescence at EC20 calcium; 0% EC20 calcium, 100% full calcium; activation, % at 7.2 µM; actives 0.24% (n = 340,000);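 active = activation above the mean over all tested compounds plus 3 SD, cut at about 30% in these data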;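 note: rise in fluorescence read as greater calcium sensitivity of cardiac thin filaments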
EBV gp42 block: Epstein-Barr virus gp42 inhibitors, primary screen, biochemical, uHTS, fluorescence polarization; Glycoprotein 42 (Epstein-Barr virus (strain AG876)), Q1HVG2; Fluorescence polarization binding assay, mP read-out; inhibition, % (tested at 21.74 µM); actives 0.42% (n = 220,000); AID 1085, 2008; in the data active = inhibition above about 50%
eLon confirm: E. coli Lon protease inhibitor retest, confirmation, biochemical, fluorescence polarization | shares compounds with eLon inh | purified E. coli Lon | inhibition, % at 7.94 µM | actives 31% (n = 1,400) | AID 602230, 2012; in the data active = inhibition above about 16%;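 note: 0% = enzyme with probe and DMSO and 100% = no enzyme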
Active calls of the source: *; ? = inconclusive; · = no result shown; + = active, no number. The list is not random: actives were taken first. Their share in the collection is about 0.98%.

SMILES	LANA DNA inh	Cardiac RTF inh	Keap1-Nrf2 PPI	eLon inh	cardiac RTF act	EBV gp42 block	eLon confirm
CN(N=Nc1cccc([N+](=O)[O-])c1)c1ccccc1	-3.1	5.5	-1.8	1.9	-2.1	·	·
COc1ccc(NC(=O)CNC(c2ccccc2)c2ccccc2)cc1Cl	1.7	5.7	?	18.1*	-4.2	·	-8.2
C[C@@H]1CCCCO[C@@H](CN(C)CC2CC2)[C@@H](C)CN([C@H](C)CO)C(=O)c2cc(N(C)C)ccc2O1	·	·	·	-7.7	·	·	·
COc1cccc(=O)c2c(C)n(-c3ccc(C(=O)O)cc3)c(C)c12	27.0	-12.0	-6.4	27.0*	7.6	13.2	11.4
Cc1ccc(/C=C/C(=O)O)cc1S(=O)(=O)NC1CCS(=O)(=O)C1 (configuration not stated)	-6.6	-0.3	-4.8	15.2*	-1.2	-0.6	-5.2
CCN(CC)C(=O)CSc1nnc2nnc3cc(Cl)ccc3n12	6.0	-14.2	5.8	54.5*	4.4	66.6*	41.5*
Cc1cc(-c2nnc(CCC(=O)NCc3cc(F)cc(C(F)(F)F)c3)o2)no1	-0.4	7.4	-3.9	-2.2	-0.8	·	·
CN1CCN(c2ccccc2NC(=O)c2ccc3c(c2)OCCO3)CC1	-0.7	0.0	-0.1	15.8*	-0.8	·	2.7
CCCCNC(=O)C1(C)CCN1C(=O)c1ccc(OC)c(F)c1 (configuration not stated)	·	·	·	15.9*	·	·	-7.0
CCNCC(=O)N1c2ccccc2CCc2ccc(NC(C)=O)cc21	-0.2	-5.4	-2.4	3.2	3.2	-12.8	·
CCOc1ccc(N=Cc2ccc([N+](=O)[O-])cc2)c(O)c1	·	·	·	43.0*	·	·	1.4
Cc1ccnc(N2C(=O)c3ccccc3C2=O)c1	0.1	-0.1	-6.0	7.5	3.1	·	·
COc1ccc(C2(C)NC(=O)N(CC3CCCCC3)C2=O)cc1 (configuration not stated)	0.8	-4.9	6.7	-3.7	2.8	·	·
Nc1ccc2nc(CCc3ccccc3)[nH]c2c1	-0.7	-1.9	-3.3	0.3	0.0	-3.1	·
O=C(CCN1C(=O)C2C3C=CC(C3)C2C1=O)NC1CCCCC1 (configuration not stated)	-0.2	2.0	-0.6	20.2*	1.6	·	5.8
O=C(NC1(O)C(=O)c2ccccc2C1=O)c1ccccc1	3.0	0.6	-12.3	-2.0	1.7	4.5	·
O=C(CCN=C1NS(=O)(=O)c2ccccc21)NCc1ccccc1F	1.0	-1.8	7.1	-11.7	-5.1	·	·
CO/N=C\CC(=O)Nc1ccc(Cl)c(Cl)c1	1.0	-3.2	-0.9	17.4*	4.8	4.9	13.9
Cc1ccc(NC(=S)N=Nc2c(O)[nH]c3ccccc23)cc1	-0.1	-7.9	-2.5	14.2*	2.3	-2.8	-12.8
O=C(O)/C=C/C(=O)Nc1ccc(O)cc1	6.2	-11.2	2.4	120.5*	5.5	-8.6	0.5
CCc1ccc(NC(=O)c2cccc(NC3=NC4CS(=O)(=O)CC4S3)c2)cc1 (configuration not stated)	-1.6	-3.1	0.3	24.1*	-2.1	·	0.1
N#C/C(=C\c1coc2ccccc2c1=O)C(N)=S	0.1	-11.5	-3.7	-11.4	2.6	-5.0	·
Cc1nc(N2CCOCC2)sc1C=O	-2.5	-12.3	0.0	20.2*	3.9	-7.4	-5.9
C=CCOc1cccc(C2C(C(=O)c3cccs3)=C(O)C(=O)N2Cc2cccnc2)c1 (configuration not stated)	-0.5	-0.3	-1.9	1.8	5.5	10.1	·
CC1CCCC(C)N1C(=O)COc1ccc(C(=O)Nc2ccccc2N2CCOCC2)cc1 (configuration not stated)	-0.8	-6.7	-5.2	19.6*	3.0	-2.8	11.6
SMILES	LANA DNA inh	Cardiac RTF inh	Keap1-Nrf2 PPI	eLon inh	cardiac RTF act	EBV gp42 block	eLon confirm
CC1CCc2nc(NC(=O)C3COc4ccccc4O3)sc2C1 (configuration not stated)	1.8	-3.7	-6.2	33.9*	2.3	-17.0	0.1
O=C(CSc1c2c(nc3ccccc13)CCCC2)NCc1ccco1	0.8	0.0	-39.0	-4.3	3.7	-5.8	·
CCOc1cccc(C(=O)NC(=S)Nc2cccnc2)c1	1.2	2.7	-3.0	1.9	0.8	-4.8	·
O=C(NCCOc1ccc(F)cc1)C1CCC(=O)N(Cc2ccc(Cl)cc2)C1 (configuration not stated)	·	·	·	-9.5	·	·	·
CCn1c(CSc2nnc3ccccn23)nc2cc(C(=O)O)ccc21	2.8	-5.0	-0.9	51.8*	14.0	83.0*	42.0*
CC(=O)Nc1ccc2nc3c(=O)n(C)c(=O)n(C)c3nc2c1	14.9	-29.0	4.7	68.2*	18.6	102.1*	64.2*
CCCC(=O)NC(c1ccc(OC)c(OC)c1)c1cc(Cl)c2cccnc2c1O (configuration not stated)	-1.8	-6.4	-1.0	16.8*	1.8	12.6	47.6*
COC(=O)N1CCCCC1c1cc(C(=O)N2CCOCC2)no1 (configuration not stated)	·	·	·	21.4	·	·	·
Nc1nonc1-n1nnc(C(=O)N/N=C/c2ccco2)c1CSc1ccc(Cl)cc1	·	·	·	-6.7	·	·	·
O=C(Nc1ccc(C(=O)N2CCN(c3ccc(Cl)cc3)CC2)cc1)C1=CSCCO1	2.1	-2.0	-1.9	24.7*	-2.6	·	2.2
CN1C(=O)N(C)c2ccc(C=O)c3cccc1c23	2.3	-23.7	1.8	15.7*	6.3	48.9	14.9
N#Cc1c(N2CCCC2)nc(N)c2c(N)nc(N3CCCC3)cc12	3.8	4.0	-3.7	50.9*	6.6	-6.1	-0.1
CCCCc1ncc(CN2CCC(n3nccc3NC(=O)c3ccccc3Cl)CC2)[nH]1	-1.0	-7.1	-2.8	19.4*	0.6	·	5.8
CCN(CC)CCCNc1ccc2ncn3c4ccc(O)cc4c(=O)c1c23	146.6*	-340.1	108.1*	+	291.7*	·	+
Nc1ccccc1N=Nc1ccccc1N	3.3	-18.9	-1.3	48.5*	-3.8	·	39.7*
CC1(OC(=O)c2cccs2)C(=O)C=C2C=C(C3CC3)OC=C2C1=O (configuration not stated)	1.7	-7.5	1.3	13.6	-1.2	·	·

Bioassay records deposited in PubChem by several laboratories.
